Test results published in paper PMC4336329 (PLoS ONE, 2015).
The campaign covered roughly 310,000 compounds. About 14,000 (4.5%) showed an effect of 50% or more. The effect is printed as a negative number. The list comes from a sample in which strong results are over-represented; it also holds similar structures and randomly drawn compounds.

target: human ether-à-go-go-related gene (hERG) potassium channel (human, UniProt Q12809); experiment: primary screen, population patch clamp on CHO cells stably expressing hERG; higher = less effect of the substance
Sequence (Q12809 whole entry, looked up): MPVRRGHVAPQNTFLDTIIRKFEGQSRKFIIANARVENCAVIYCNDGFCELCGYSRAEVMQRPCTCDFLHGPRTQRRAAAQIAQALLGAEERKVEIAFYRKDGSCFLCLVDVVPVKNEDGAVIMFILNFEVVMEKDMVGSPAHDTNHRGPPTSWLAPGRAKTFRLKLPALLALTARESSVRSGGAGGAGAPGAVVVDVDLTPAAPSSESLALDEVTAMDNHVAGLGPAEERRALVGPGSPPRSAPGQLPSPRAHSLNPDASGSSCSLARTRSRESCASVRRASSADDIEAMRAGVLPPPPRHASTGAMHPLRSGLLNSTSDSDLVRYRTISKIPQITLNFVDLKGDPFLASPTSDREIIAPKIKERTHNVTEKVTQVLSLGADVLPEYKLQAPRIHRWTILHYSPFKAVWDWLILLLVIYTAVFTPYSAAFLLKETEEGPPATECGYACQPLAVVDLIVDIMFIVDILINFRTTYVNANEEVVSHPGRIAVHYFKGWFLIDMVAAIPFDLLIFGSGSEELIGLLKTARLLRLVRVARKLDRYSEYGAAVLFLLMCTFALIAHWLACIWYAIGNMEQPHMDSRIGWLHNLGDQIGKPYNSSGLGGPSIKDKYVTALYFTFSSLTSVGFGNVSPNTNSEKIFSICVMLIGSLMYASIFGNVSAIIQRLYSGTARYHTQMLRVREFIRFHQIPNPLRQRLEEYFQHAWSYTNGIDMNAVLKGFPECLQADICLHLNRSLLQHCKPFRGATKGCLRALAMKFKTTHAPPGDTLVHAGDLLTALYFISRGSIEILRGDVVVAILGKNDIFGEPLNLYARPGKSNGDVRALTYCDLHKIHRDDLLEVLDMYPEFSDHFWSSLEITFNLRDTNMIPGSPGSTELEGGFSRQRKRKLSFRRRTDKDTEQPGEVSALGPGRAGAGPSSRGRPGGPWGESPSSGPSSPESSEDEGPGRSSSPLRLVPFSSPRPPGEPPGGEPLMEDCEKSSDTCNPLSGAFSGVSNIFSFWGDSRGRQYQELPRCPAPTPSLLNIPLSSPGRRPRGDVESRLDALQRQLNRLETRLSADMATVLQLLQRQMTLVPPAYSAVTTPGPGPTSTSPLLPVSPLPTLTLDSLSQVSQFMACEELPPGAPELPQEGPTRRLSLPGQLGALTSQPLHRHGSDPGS
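Also: peak tail current of the secondary pulse compared with the same well before compound.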

Compound | hERG current change (%, negative = inhibition) at 10uM
Cc1cc[n+](CC(=O)c2ccc(NC(=O)c3ccccc3)cc2)cc1.[Br-] | 2.6%
C=CCn1c(COc2ccc(OC)cc2)nnc1SCn1nnc2ccccc2c1=O | -27.1%
CCC1C(=O)NCCN1C(=O)c1cccc(OC2CCN(S(=O)(=O)N(C)C)CC2)c1 (centres unmarked) | 14%
CC(C)C[C@@H](CSc1ccc(Br)cc1)N1CCN(CCc2ccccc2)CCC1=O | -70.6%
COc1ccccc1-n1cc(CN2CCN(C3CCCC3)C(CCO)C2)cn1 (centres unmarked) | -15.3%
Cc1ccc2nc(N(CCN(C)C)C(=O)c3ccc4ccccc4c3)sc2c1.Cl | 15.9%
CN1CCN(C(=O)Nc2ccc([N+](=O)[O-])cc2)CC1 | -23.8%
COc1ccc(C(CC(=O)N2CCCC2)C(C)C)cc1 (centres unmarked) | -2.25%
O=C(c1ccc2c(c1)OCO2)N1CCOCC1 | 17.5%
Cc1ccc(S(=O)(=O)N2CCN(C(=O)c3ccco3)CC2)cc1C | -4.01%
Cc1ccc([N+](=O)[O-])c(OCCCN2CCC(Cc3ccccc3)CC2)c1.O=C(O)C(=O)O | -89.6%
Cc1ccc(NC(=O)c2ccc(Cl)c(S(=O)(=O)N3CCCCCC3)c2)nc1 | -57.9%
CC1(C)SC(=S)N(NC(=O)Nc2ccccc2)C1N(O)C(=O)Nc1ccccc1 (centres unmarked) | 12.7%
COc1cc2cc(CN(CCO)S(=O)(=O)c3ccccc3Cl)c(=O)[nH]c2cc1OC | 0.98%
CN(CCCNC(=O)COc1cc(=O)n(C)c2ccccc12)Cc1ccccc1 | -18.1%
COC(=O)NCC(c1cccnc1)N1CCN(c2ccccc2)CC1 (centres unmarked) | -13.3%
CCn1cc(C(=O)NC2CCCCCC2)c(=O)c2ccc(C)nc21 | -4.88%
O=C(Nc1cccc(F)c1)N1CC=C(c2ccc(Cl)cc2)CC1 | -13.8%
O=C(c1ccccc1)N1CCN(C(=O)c2ccc(OC(F)(F)F)cc2)CC1 | -62.8%

Compound | hERG current change (%, negative = inhibition) at 10uM
Cl.O=C(NCCN1CCCC1)c1ccc(Br)cc1 | -11.9%
COC(=O)c1nnn(-c2nonc2N)c1CN1CCc2ccccc21 | 4.57%
Cl.O=C(COc1ccccc1F)NC1CCN(Cc2ccccc2)CC1 | -38.5%
COc1ccccc1/C=C/C(=O)NCC(=O)N/N=C(/C)c1ccco1 | 7.74%
COc1ccc(N2CCN(C(=O)CCc3ccc(S(=O)(=O)NC(C)C)cc3)CC2)cc1 | -7.82%
CCOC(=O)N1CCC(NC(=O)c2cc(C(=O)NC3CCCC3)ccc2CO)CC1 | 12.9%
Cc1nn(Cc2ccc(Cl)cc2Cl)c(C)c1NC(=O)NC12CC3CC(CC(C3)C1)C2 | 7.38%
Cl.O=C(c1ccco1)N1CCN(CCOCCOc2cccc3ccccc23)CC1 | -62.5%
O=C(N/N=C/c1ccc(Br)cc1)c1cc[n+](Cc2ccccc2)cc1.[Cl-] | -10.7%
CCOc1cc(/C=C/c2ccc3cccc([N+](=O)[O-])c3n2)ccc1OCC(=O)N(C)C | -33.4%
O=c1cc(-c2ccc(O)cc2)oc2cc(O)cc(O)c12 | -2.23%
COc1ccc(N2CCN(CCNC(=O)Nc3cc(Cl)ccc3Cl)CC2)cc1 | 15.6%
COc1ccccc1-n1nnnc1SCC(=O)NCC1(N2CCOCC2)CCCCC1 | -39.8%
CCNC(=O)CC1C(=O)N(c2cccc(OC)c2)C(=O)N1CCOC (centres unmarked) | 8.39%
CCS(=O)(=O)N1CCCC(C(=O)NCCN2CCC(Cc3ccccc3)CC2)C1 (centres unmarked) | -59.1%
Cc1cc(C)cc(N(CC(=O)NCc2cccnc2)S(C)(=O)=O)c1 | -1.95%
CCN(CC)S(=O)(=O)c1ccc(Oc2ccc(S(=O)(=O)N(CC)CC)cc2)cc1 | -22.7%
O=C(c1cccc(C(=O)N2CCN(c3ccccc3)CC2)c1)N1CCN(c2ccccc2)CC1 | -41.7%
CCCCCCCCCCCCCCCC[n+]1cccc(C(=O)N(CC)CC)c1.[Br-] | -69.7%

Compound | hERG current change (%, negative = inhibition) at 10uM
CC(C)N1CCN(Cc2cccc(-n3cccn3)c2)CC1CCO (centres unmarked) | -12.3%
NNC(=O)CN1C(c2ccc(Cl)cc2)=Nc2ccc(Br)cc2C1c1ccccc1 (centres unmarked) | -53.3%
COCCN(C(=O)c1ccccc1)c1nc(-c2ccc(OC)cc2)cs1 | 28.5%
N#Cc1ccccc1NC(=O)CSc1nnc(-c2ccccc2)n1-c1ccccc1 | 2.09%
CC(C)OP(=O)(OC(C)C)/C(C=O)=N\Nc1ccc([N+](=O)[O-])cc1 | -55.1%
CCN1CCN(S(=O)(=O)c2ccc(Cl)c(C(=O)N(C)Cc3cccs3)c2)CC1 | -14.6%
Cc1ccc(CN2CCCN(Cc3ccccc3C)S2(=O)=O)cc1 | 21.1%
CCOC(=O)C1CCCN(c2c(N3CCN(c4ccccn4)CC3)c(=O)c2=O)C1 (centres unmarked) | -55.5%
CCCn1c(C)cc(C(=O)Cn2nnc3ccccc3c2=O)c1C | -34.7%
COc1ccc(CN2CCN(Cc3ccc(Br)cc3)CC2)c(OC)c1OC.O=C(O)C(=O)O | -69.7%
CSc1ccc(CN(C)CC(=O)NCCc2ccccc2)cc1 | -35.5%
CN(C)S(=O)(=O)N1CCC(Oc2ccc(C(=O)NCCc3cscn3)cc2)CC1 | 0.0832%
O=C(CSc1nnc(CNC(=O)c2ccco2)o1)Nc1cccc(C(F)(F)F)c1 | -48.3%
C=CCn1c(SCC(=O)N(CC)C2CCS(=O)(=O)C2)nnc1-c1ccccc1 (centres unmarked) | -2.7%
CCCCNc1c2c(nc3c(-c4ccccc4)c(C)nn13)CCC2 | -3.59%
COc1ccc(CNS(=O)(=O)c2ccc(S(=O)(=O)N3CCCCC3)cc2)cc1 | 7.34%
COc1ccccc1C(=O)Nc1ccnn1C1CCN(C)CC1 | -32.7%
O=C(O)C1(P(=O)(c2ccccc2)c2ccccc2)CCC1 | -3.46%
